# Source: the supplement of paper PMC8007513
# Structures can show the parent of a compound that is named as a salt. ± gives the standard error. Screen size: about 1,300 compounds; about 130 (10%) showed an effect of 50% or more. The entries come from a sample that favours strong results as a whole.
# Tested on: Trichoderma virens ATCC 9645
# Assay: growth yield (OD600) with compound + IPBC relative to untreated control; higher = less growth inhibition
# Details: compound concentration: 100 uM, IPBC concentration: 200 ng/ml
# Summary of the method: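 A biocide at 200 ng ml^−1 was co-applied to some wells, and library compounds were present in all test wells at 100 μM final. The wells held 100 μl of Trichoderma virens ATCC 9645 spores at 15,000 spores ml^−1 in potato dextrose broth, grown at 30 °C in 96-well plates, with OD600 read at 40 h and 72 h. Results are relative growth against the control without either agent, averaged across duplicate screens.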
Compound,growth yield (40 h) [%],growth yield (72 h) [%]
C[C@]12CC[C@H](O)C[C@H]1CC[C@@H]1[C@@H]2CC[C@]2(C)[C@@H](C3=CC(=O)OC3)CC[C@]12O [Digitoxigenin] + CCCCNC(=O)OCC#CI [3-iodo-2-propynyl butylcarbamate (IPBC)],79.58 ± 0.48,87.36 ± 0.52
CC(=O)N[C@@H](CC(=O)N[C@@H](CCC(=O)O)C(=O)O)C(=O)O [Spaglumic acid] + CCCCNC(=O)OCC#CI [3-iodo-2-propynyl butylcarbamate (IPBC)],95.6 ± 7.3,95.1 ± 7
C[C@H](O)C(=O)Nc1c(I)c(C(=O)NC(CO)CO)c(I)c(C(=O)NC(CO)CO)c1I [Iopamidol] + CCCCNC(=O)OCC#CI [3-iodo-2-propynyl butylcarbamate (IPBC)],101 ± 5.7,101 ± 3.8
CN1CCN2c3ccccc3Cc3ccccc3C2C1 (stereo not given) [Mianserine hydrochloride] + CCCCNC(=O)OCC#CI [3-iodo-2-propynyl butylcarbamate (IPBC)],82.6 ± 1.3,94.1 ± 1.8
CC[C@H]1OC(=O)C[C@@H](O)[C@H](C)[C@@H](O[C@@H]2O[C@H](C)[C@@H](O[C@H]3C[C@@](C)(O)[C@@H](O)[C@H](C)O3)[C@H](N(C)C)[C@H]2O)[C@@H](CC=O)C[C@@H](C)C(=O)/C=C/C(C)=C/[C@@H]1CO[C@@H]1O[C@H](C)[C@@H](O)[C@@H](OC)[C@H]1OC [Tylosin] + CCCCNC(=O)OCC#CI [3-iodo-2-propynyl butylcarbamate (IPBC)],95.3 ± 7.9,95.1 ± 3
COc1cccc2c1C(=O)c1c(O)c3c(c(O)c1C2=O)C[C@@](O)(C(=O)CO)C[C@@H]3O[C@H]1C[C@H](N)[C@@H](O)[C@H](C)O1 [Epirubicin hydrochloride] + CCCCNC(=O)OCC#CI [3-iodo-2-propynyl butylcarbamate (IPBC)],42.7 ± 0.48,95.33 ± 0.32
CO[C@@H]1[C@@H](O[C@@H]2O[C@H](C)[C@@H](O[C@H]3C[C@@](C)(O)[C@@H](OC(=O)CC(C)C)[C@H](C)O3)[C@H](N(C)C)[C@H]2O)[C@@H](CC=O)C[C@@H](C)[C@@H](O)/C=C/C=C/C[C@@H](C)OC(=O)C[C@H]1OC(C)=O [Josamycin] + CCCCNC(=O)OCC#CI [3-iodo-2-propynyl butylcarbamate (IPBC)],100 ± 4.5,103 ± 3.5
O=c1[nH]c(=O)n([C@H]2C[C@H](O)[C@@H](CO)O2)cc1I [Idoxuridine] + CCCCNC(=O)OCC#CI [3-iodo-2-propynyl butylcarbamate (IPBC)],87.8 ± 2.1,89.04 ± 0.52
O=c1[nH]c(=O)n([C@H]2C[C@H](O)[C@@H](CO)O2)cc1F [Floxuridine] + CCCCNC(=O)OCC#CI [3-iodo-2-propynyl butylcarbamate (IPBC)],4.45,19.1 ± 2.3
CC(C)NC[C@@H](O)COc1ccc(CC(N)=O)cc1 [(R)-(+)-Atenolol] + CCCCNC(=O)OCC#CI [3-iodo-2-propynyl butylcarbamate (IPBC)],101 ± 2.1,98.48 ± 0.52
CC(=O)c1ccc2c(c1)N(CCCN1CCC(CCO)CC1)c1ccccc1S2 [Piperacetazine] + CCCCNC(=O)OCC#CI [3-iodo-2-propynyl butylcarbamate (IPBC)],55,94.8
COc1cccc2c1C(=O)c1c(O)c3c(c(O)c1C2=O)C[C@@](O)(C(=O)CO)C[C@@H]3O[C@H]1C[C@H](N)[C@H](O)[C@H](C)O1 [Doxorubicin hydrochloride] + CCCCNC(=O)OCC#CI [3-iodo-2-propynyl butylcarbamate (IPBC)],8.1 ± 1.1,34.8 ± 20
CC(C(=O)O)c1ccc(N2Cc3ccccc3C2=O)cc1 (stereo not given) [Indoprofen] + CCCCNC(=O)OCC#CI [3-iodo-2-propynyl butylcarbamate (IPBC)],88.8 ± 11,91.2 ± 7.3
CCCCC[C@H](O)/C=C/[C@@H]1[C@@H](C/C=C\CCCC(=O)O)[C@@H](O)C[C@H]1O [Dinoprost trometamol] + CCCCNC(=O)OCC#CI [3-iodo-2-propynyl butylcarbamate (IPBC)],83.1 ± 1.1,94.08 ± 0.52
O=c1[nH]c(=O)n([C@H]2C[C@H](O)[C@@H](CO)O2)cc1C(F)(F)F [Trifluridine] + CCCCNC(=O)OCC#CI [3-iodo-2-propynyl butylcarbamate (IPBC)],90.4 ± 6.2,92.7 ± 4
COC[C@@H](NC(C)=O)C(=O)NCc1ccccc1 [Lacosamide] + CCCCNC(=O)OCC#CI [3-iodo-2-propynyl butylcarbamate (IPBC)],85.6 ± 1.4,93.66 ± 0.73
CCN(CC)C(C)C(=O)c1ccccc1 (stereo not given) [Amfepramone hydrochloride] + CCCCNC(=O)OCC#CI [3-iodo-2-propynyl butylcarbamate (IPBC)],102 ± 15,102 ± 9.3
CC1(C)O[C@@H]2[C@@H](CO[C@@]3(COS(N)(=O)=O)OC(C)(C)O[C@@H]23)O1 [Topiramate] + CCCCNC(=O)OCC#CI [3-iodo-2-propynyl butylcarbamate (IPBC)],89 ± 5.1,93.1 ± 5.9
OCCN1CCN(CCCN2c3ccccc3Sc3ccc(C(F)(F)F)cc32)CC1 [Fluphenazine dihydrochloride] + CCCCNC(=O)OCC#CI [3-iodo-2-propynyl butylcarbamate (IPBC)],2.86,2.31 ± 0.21
CN1CCN(CCCN2c3ccccc3Sc3ccc(C(F)(F)F)cc32)CC1 [Trifluoperazine dihydrochloride] + CCCCNC(=O)OCC#CI [3-iodo-2-propynyl butylcarbamate (IPBC)],4.45 ± 0.95,3.46 ± 0.1
CC(CN(C)C)CN1c2ccccc2CCc2ccccc21 (stereo not given) [Trimipramine maleate salt] + CCCCNC(=O)OCC#CI [3-iodo-2-propynyl butylcarbamate (IPBC)],75.1 ± 0.79,93.97 ± 0.84
CCOc1ccc2nc(S(N)(=O)=O)sc2c1 [Ethoxzolamide] + CCCCNC(=O)OCC#CI [3-iodo-2-propynyl butylcarbamate (IPBC)],90.2,92.2 ± 3.9
CC(C)OC(=O)C(C)(C)Oc1ccc(C(=O)c2ccc(Cl)cc2)cc1 [Fenofibrate] + CCCCNC(=O)OCC#CI [3-iodo-2-propynyl butylcarbamate (IPBC)],65.4 ± 1.3,76.3 ± 1.9
CN(C)C(=N)NC(=N)N [Metformin hydrochloride] + CCCCNC(=O)OCC#CI [3-iodo-2-propynyl butylcarbamate (IPBC)],85.9 ± 4.9,88 ± 2.2
NC(=O)NC1NC(=O)NC1=O (stereo not given) [Allantoin] + CCCCNC(=O)OCC#CI [3-iodo-2-propynyl butylcarbamate (IPBC)],83.71 ± 0.48,89.2 ± 2.2

Compound,growth yield (40 h) [%],growth yield (72 h) [%]
OC(CCCN1CCCCC1)(c1ccccc1)c1ccccc1 [Diphenidol hydrochloride] + CCCCNC(=O)OCC#CI [3-iodo-2-propynyl butylcarbamate (IPBC)],89.4 ± 2.4,96.7 ± 3.4
CN1CCOC(c2ccccc2)c2ccccc2C1 (stereo not given) [Nefopam hydrochloride] + CCCCNC(=O)OCC#CI [3-iodo-2-propynyl butylcarbamate (IPBC)],83.4 ± 1.1,93.1 ± 1.1
CC(=O)c1ccc2c(c1)N(CCCN(C)C)c1ccccc1S2 [Acetopromazine maleate salt] + CCCCNC(=O)OCC#CI [3-iodo-2-propynyl butylcarbamate (IPBC)],70.84 ± 0.32,91.6 ± 0.94
N=C(N)NCCN1CCCCCCC1 [Guanethidine sulfate] + CCCCNC(=O)OCC#CI [3-iodo-2-propynyl butylcarbamate (IPBC)],81.3 ± 4.1,90.2 ± 4.4
COc1ccc(C(=O)NCc2cccnc2)cc1C(=O)NCc1cccnc1 [Picotamide monohydrate] + CCCCNC(=O)OCC#CI [3-iodo-2-propynyl butylcarbamate (IPBC)],91.2 ± 5.1,97 ± 3.9
Nc1cc(C(Cl)=C(Cl)Cl)c(S(N)(=O)=O)cc1S(N)(=O)=O [Clorsulon] + CCCCNC(=O)OCC#CI [3-iodo-2-propynyl butylcarbamate (IPBC)],86.4 ± 2.2,90.8 ± 3.1
CSc1ccc2c(c1)C(N1CCN(C)CC1)Cc1ccccc1S2 (stereo not given) [Methiothepin maleate] + CCCCNC(=O)OCC#CI [3-iodo-2-propynyl butylcarbamate (IPBC)],2.06 ± 0.16,1.78 ± 0.1
Cc1ccc(/C(=C\CN2CCCC2)c2ccccn2)cc1 [Triprolidine hydrochloride] + CCCCNC(=O)OCC#CI [3-iodo-2-propynyl butylcarbamate (IPBC)],96.1 ± 6.5,100 ± 1.6
Nc1nc(=O)[nH]cc1F [Flucytosine] + CCCCNC(=O)OCC#CI [3-iodo-2-propynyl butylcarbamate (IPBC)],88.5 ± 2.1,90.4 ± 0.63
O=C1OCCN1/N=C/c1ccc([N+](=O)[O-])o1 [Furazolidone] + CCCCNC(=O)OCC#CI [3-iodo-2-propynyl butylcarbamate (IPBC)],76.2 ± 8.6,88.9 ± 5.2
CCOc1ccc(Cc2nccc3cc(OCC)c(OCC)cc23)cc1OCC [Ethaverine hydrochloride] + CCCCNC(=O)OCC#CI [3-iodo-2-propynyl butylcarbamate (IPBC)],55 ± 2.2,82.3 ± 2.2
O=c1[nH]cc(F)c(=O)[nH]1 [5-fluorouracil] + CCCCNC(=O)OCC#CI [3-iodo-2-propynyl butylcarbamate (IPBC)],36.9,58.1 ± 1.3
CNCCCN1c2ccccc2CCc2ccccc21 [Desipramine hydrochloride] + CCCCNC(=O)OCC#CI [3-iodo-2-propynyl butylcarbamate (IPBC)],70.4 ± 1.4,93.5 ± 3.4
CC(C)(Oc1ccc(C2CC2(Cl)Cl)cc1)C(=O)O (stereo not given) [Ciprofibrate] + CCCCNC(=O)OCC#CI [3-iodo-2-propynyl butylcarbamate (IPBC)],78.9 ± 3.6,82.2 ± 1.7
CN(C)CCCN1c2ccccc2CCc2ccccc21 [Imipramine hydrochloride] + CCCCNC(=O)OCC#CI [3-iodo-2-propynyl butylcarbamate (IPBC)],81 ± 1.9,96.28 ± 0.21
Cc1ccc(C(=O)c2ccc(CC(=O)O)n2C)cc1 [Tolmetin sodium salt dihydrate] + CCCCNC(=O)OCC#CI [3-iodo-2-propynyl butylcarbamate (IPBC)],77.8 ± 4.8,83.9 ± 2.3
O=C(NCCNCC(O)COc1ccc(O)cc1)N1CCOCC1 (stereo not given) [Xamoterol hemifumarate] + CCCCNC(=O)OCC#CI [3-iodo-2-propynyl butylcarbamate (IPBC)],92.4 ± 1.6,94.39 ± 0.63
NS(=O)(=O)c1cc2c(cc1Cl)N=CNS2(=O)=O [Chlorothiazide] + CCCCNC(=O)OCC#CI [3-iodo-2-propynyl butylcarbamate (IPBC)],102.6 ± 0.32,106 ± 2.8
CN(C)CCCN1c2ccccc2Sc2ccc(C(F)(F)F)cc21 [Triflupromazine hydrochloride] + CCCCNC(=O)OCC#CI [3-iodo-2-propynyl butylcarbamate (IPBC)],46.4 ± 2.9,81.3 ± 4.3
CN(C)CCCN1c2ccccc2Sc2ccccc21 [Promazine hydrochloride] + CCCCNC(=O)OCC#CI [3-iodo-2-propynyl butylcarbamate (IPBC)],71.95 ± 0.16,90.8 ± 3.8
COc1cccc2c1C(=O)c1c(O)c3c(c(O)c1C2=O)C[C@@](O)(C(C)=O)C[C@@H]3O[C@H]1C[C@H](N)[C@H](O)[C@H](C)O1 [Daunorubicin hydrochloride] + CCCCNC(=O)OCC#CI [3-iodo-2-propynyl butylcarbamate (IPBC)],9.21 ± 1.6,44.7 ± 1.3
"CC(=O)OCC1=C(C(=O)O)N2C(=O)[C@@H](N)[C@H]2SC1 [Cephalosporanic acid, 7-amino] + CCCCNC(=O)OCC#CI [3-iodo-2-propynyl butylcarbamate (IPBC)]",85.1 ± 3.8,94.6 ± 3.1
O=C1C(CC[S+]([O-])c2ccccc2)C(=O)N(c2ccccc2)N1c1ccccc1 (stereo not given) [Sulfinpyrazone] + CCCCNC(=O)OCC#CI [3-iodo-2-propynyl butylcarbamate (IPBC)],106 ± 9.2,105 ± 2.4
CN1CCC(=C2c3ccccc3Sc3ccccc32)CC1 [Pimethixene maleate] + CCCCNC(=O)OCC#CI [3-iodo-2-propynyl butylcarbamate (IPBC)],56.1 ± 1.4,88 ± 2
Nc1nc2ccc(OC(F)(F)F)cc2s1 [Riluzole hydrochloride] + CCCCNC(=O)OCC#CI [3-iodo-2-propynyl butylcarbamate (IPBC)],27.3 ± 2.2,49.3 ± 1.9
